Assay results reported in the supplement of paper PMC3334620.
The full ranking holds about 33,000 sequences; the median of “E-score (-0.5 to 0.5)” is about -0.035, and the highest 2% start at about 0.34. Only a selection was taken, and the highest values are over-represented in it overall.

Target: T1, Mot3 (UniProt P54785)
T1 sequence: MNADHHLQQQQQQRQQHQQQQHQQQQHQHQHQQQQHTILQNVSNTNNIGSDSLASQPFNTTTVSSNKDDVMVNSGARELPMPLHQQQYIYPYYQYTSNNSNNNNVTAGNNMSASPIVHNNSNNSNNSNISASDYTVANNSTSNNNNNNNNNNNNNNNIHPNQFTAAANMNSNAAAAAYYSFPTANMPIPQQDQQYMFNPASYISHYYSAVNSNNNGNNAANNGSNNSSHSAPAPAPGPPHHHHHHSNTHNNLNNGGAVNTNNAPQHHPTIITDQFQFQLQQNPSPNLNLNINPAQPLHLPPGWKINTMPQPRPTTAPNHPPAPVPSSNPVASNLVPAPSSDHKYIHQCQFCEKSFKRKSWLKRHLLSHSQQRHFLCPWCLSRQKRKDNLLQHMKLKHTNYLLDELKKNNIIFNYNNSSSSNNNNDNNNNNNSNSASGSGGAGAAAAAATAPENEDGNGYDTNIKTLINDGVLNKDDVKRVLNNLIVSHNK
Experiment: PBM E-score (8-mer binding enrichment) (E-score (-0.5 to 0.5)); higher = stronger / more preferred TF binding
Settings: protein concentration: 200 nM; construct: GST-full length
Experimental: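 Universal 'all 10-mer' protein binding microarrays (Agilent AMADID 015681) probed with GST-tagged S. cerevisiae TFs (full-length or DBD) made by in vitro transcription/translation (PURExpress), about 100-200 nM. Bound TF was detected with fluorescent anti-GST. Each ungapped 8-mer (which stands for itself and its reverse complement) is scored by the PBM enrichment score (E-score), a modified Wilcoxon-Mann-Whitney statistic from -0.5 to +0.5, computed with the Universal PBM Analysis Suite. Scale: above 0.35 generally sequence-specific binding.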

| Sequence | PBM E-score |
| --- | --- |
| AGGCATAG | 0.274 |
| AGAACGCT | -0.186 |
| AGGAAAAG | 0.305 |
| CCTACCTA | 0.156 |
| CGCTCCAC | -0.234 |
| CTACTGGA | -0.174 |
| GTGTTTTA | 0.219 |
| GTAAGGAA | 0.366 |
| GAGGCAGC | -0.0844 |
| AACGTGTC | 0.273 |
| ATTTCCAA | 0.0549 |
| AATGTAAG | 0.201 |
| AGAAGTGG | -0.199 |
| AGGAAACA | 0.391 |
| AGAGAGAG | -0.326 |
| ATCTCCGA | -0.0589 |
| AAGGTACA | 0.394 |
| CATTTACC | 0.158 |
| ACAGGAGA | -0.0281 |
| ACAAAGGG | -0.0152 |
| ACTACATA | 0.325 |
| CCAAATAG | 0.00768 |
| AAGTGCTC | -0.203 |
| CCCGAAGG | -0.0155 |
| CTCGAGCA | -0.0333 |

| Sequence | PBM E-score |
| --- | --- |
| ATCAGGAT | -0.12 |
| CACCTTAA | 0.0232 |
| CAATTGCA | -0.0452 |
| AGTGGGAT | -0.0984 |
| ATACACCA | 0.129 |
| GAATACAA | 0.214 |
| AAGACAGA | 0.149 |
| CGGAACTA | -0.265 |
| AGGTAATC | 0.344 |
| CCCACAGA | -0.053 |
| TCAGGCAA | 0.483 |
| AAACTTCC | -0.145 |
| CGCAGGAC | -0.0456 |
| CCTGTGTA | 0.357 |
| TCAAGGAA | 0.363 |
| CGCTGTGC | -0.0145 |
| CTTTTTAC | 0.21 |
| AATTAAAT | 0.124 |
| CCCCACAA | -0.0534 |
| CCTATGTC | 0.172 |
| GGTGGTGA | -0.179 |
| GATCGCAA | -0.129 |
| GCGGTAAC | 0.063 |
| GGCCTGCA | -0.0526 |
| CGTAGGAC | -0.166 |

| Sequence | PBM E-score |
| --- | --- |
| CGTTAAAA | 0.151 |
| TCGGCTAA | -0.0724 |
| ACCATGTG | 0.0765 |
| CACAGGTC | -0.272 |
| CGTGTATC | 0.262 |
| GAGGCACC | 0.463 |
| CCTGTAAC | 0.295 |
| GAATGTAA | 0.295 |
| ACGCTCCC | -0.0438 |
| TGGAAGAA | 0.00562 |
| ACGGTTTG | -0.0879 |
| AGGCAAGA | 0.477 |
| CTTAGGTA | 0.139 |
| CATACACA | 0.219 |
| ACATTACG | 0.271 |
| AGGATTGC | -0.0652 |
| TAAAAGGA | 0.189 |
| CTTAAGGC | 0.314 |
| GGGGCAAC | -0.0256 |
| AGCTGGAA | -0.29 |
| CGTAGGAG | -0.0892 |
| CGGAACGC | -0.0837 |
| GGATTACA | 0.371 |
| AGCATGTA | 0.354 |
| GATGCCAA | -0.148 |

| Sequence | PBM E-score |
| --- | --- |
| CGAAACTA | -0.136 |
| GGTTCCTA | 0.454 |
| AGGAAGCC | -0.161 |
| CATTACAG | 0.287 |
| ACTAGGCC | -0.141 |
| ACCATGTA | 0.404 |
| ATACACTA | 0.124 |
| ACCAAGCA | -0.0877 |
| AACCGACA | 0.0529 |
| TAGGTACA | 0.36 |
| GCCAGCGC | -0.236 |
| CGCCCAAG | -0.105 |
| AAATTACA | 0.365 |
| ATAGGTAC | 0.406 |
| CTTCCCTA | -0.206 |
| CATCTGCA | -0.0636 |
| CAAGCAGC | -0.0458 |
| AAACAAGC | 0.0864 |
| GCAGGTAC | 0.452 |
| AAATGCCA | -0.105 |
| ACATGTTA | 0.397 |
| CGCACCTA | -0.125 |
| GGCACGCC | 0.237 |
| AGGACACT | -0.159 |
| ACAGGCGG | -0.015 |

| Sequence | PBM E-score |
| --- | --- |
| TCATAACA | 0.255 |
| AGGCAACG | 0.485 |
| TAAGGAAA | 0.424 |
| TGACTAAA | 0.0227 |
| ACCACGGC | -0.108 |
| TTAGGAAA | 0.351 |
| GCGCTCGA | -0.00313 |
| AGGTTGTC | -0.0425 |
| ACGTAACG | 0.0865 |
| CGGAAACC | -0.352 |
| CTTGCCTC | 0.425 |
| GCCCGGTA | -0.0651 |
| ACCTTGCT | -0.0444 |
| CTTTCCCA | -0.0799 |
| ACATGTCT | 0.235 |
| CAACTACC | -0.02 |
| ATCTACAA | 0.205 |
| AGTTTACG | 0.188 |
| GCATGTTA | 0.385 |
| CTGAACCA | 0.0648 |
| AATGTAAC | 0.218 |
| CACAGGAC | -0.175 |
| AGGCATCA | 0.409 |
| TCAACGGA | -0.113 |
| GCACAAGC | 0.117 |

| Sequence | PBM E-score |
| --- | --- |
| AACAGGCT | 0.305 |
| CACTGGTA | -0.00383 |
| AGTTAACA | 0.279 |
| TGCCTACA | 0.487 |
| ATCTTAAG | -0.14 |
| ACGTCCAG | -0.0677 |
| GGTGGGCA | 0.0151 |
| ACACACGC | 0.174 |
| GCCGCTAA | -0.0753 |
| CGTGTTGA | 0.395 |
| CAAGGGGC | -0.148 |
| ACTTGCCT | 0.479 |
| ACATTACA | 0.357 |
| GGTGTATA | 0.0111 |
| GGGCAAGA | 0.0525 |
| AGGTACGA | 0.346 |
| AGTAAACA | 0.251 |
| CTGTGGCC | -0.0368 |
| GTAGGTTA | 0.22 |
| GCCGTTAC | -0.13 |
| CCACAAGG | 0.094 |
| CTTAAAGC | 0.00562 |
| AAAGGTAG | -0.135 |
| ACTGTGTG | 0.185 |
| GTAGAAGA | -0.00994 |

| Sequence | PBM E-score |
| --- | --- |
| AATGTTGT | 0.223 |
| AGAGTGAT | 0.105 |
| ACATGTGA | 0.225 |
| TATACGAA | 0.0446 |
| ATGGAAAA | -0.0018 |
| TCAAGGCA | 0.458 |
| ATTGTGTA | 0.346 |
| CGAATGAC | 0.186 |
| GTTCACGA | -0.101 |
| AGGTGTAA | 0.26 |
| ATATGCGC | 0.0367 |
| AGGAACAG | 0.434 |
| ACAGATCG | -0.134 |
| AGGCTCCG | 0.223 |
| ATTACTCA | 0.165 |
| CCACACCG | -0.0267 |
| CACACAAA | 0.151 |
| ACTGCGCA | -0.17 |
| AGCTACAT | 0.145 |
| ACAGGCAG | 0.239 |
| GAGCCTGA | 0.26 |
| CCGTGTTC | 0.27 |
| ATTCTGAG | 0.0253 |
| GACATAGA | 0.0532 |
